The text below walks through data of the OligoGym collection.
Further: reference of the scale not given here.

One experiment has as its target MYO1F. Put plainly: pooled miR-30 sensor sort-seq; sequence = guide strand. Conditions: shRNA.
TAGCACTCAGAGTCTCACCAAA came in with a sensor-assay potency score (higher = more potent) of -0.917.

In turn, TTGTTGTTGCGCACAGTCTTGG registered a sensor-assay potency score (higher = more potent) of -0.625. TAGTGTGTCGCTGAAGGTGAGG showed a sensor-assay potency score (higher = more potent) of -0.748.

TTCTTGACAAAGACCTTGGTGC: the sensor-assay potency score (higher = more potent) was found to be 0.169. In turn, AAAGTCGCTTCTGTCGTCCGTG came in with a sensor-assay potency score (higher = more potent) of -0.528. Still for that read-out and setting: the figure for TTGGCTTGTTTCTTGATCTTGG is 0.371. TTGAGCACTGCCAAGTCGCCGA displayed a sensor-assay potency score (higher = more potent) of -0.541. Same read-out and setting: the figure for TTCCGGTACATGTTGTCCGTGA is 0.0719; for TTGGCTGCCACTGTCTTCCCAG it is -0.239.

For another experiment, the target named is MYRIP. Described as above. The note with it: shRNA.
Regarding TGACACATAACACAGCATCAGC, the sensor-assay potency score (higher = more potent) is -1.31. TTTTCGTATAATCTTCTGCAGG yielded a sensor-assay potency score (higher = more potent) of -1.35. Take TTATCTCTTATAAACACTCTAA: the sensor-assay potency score (higher = more potent) is -0.392. For the sequence ATTGCTAACTCGTACAGCCTGT, the sensor-assay potency score (higher = more potent) was -0.149. As for TTTAATAGTAAATTAAATCTTT, the sensor-assay potency score (higher = more potent) is -0.26.

In turn, TTTTGCTCTTCTGTTTTCGTAT showed a sensor-assay potency score (higher = more potent) of -0.368.

The sequence TTAAATAATAATTCCCACCTTC showed a sensor-assay potency score (higher = more potent) of 0.152.

Consider TTTTGCTTTGAATCACACCAAC, for which the sensor-assay potency score (higher = more potent) was -1.21. With ATCTTCTGCAGGATTGTCGTGG, the sensor-assay potency score (higher = more potent) is -0.78. In turn, TAACACAACAATAGTTGCTTTT registered a sensor-assay potency score (higher = more potent) of -1.01.
